Assay results as given in PubChem BioAssay (NCI).
This is part of a sample that, as a whole, favours compounds with a hit. Of some 79,000 tested, about 15% had one in any assay. Cut-off read from the data, not from the text of the source: active = growth inhibition above about 70%; inactive = the rest.

What was measured:
[1] = NCI Yeast Anticancer Drug Screen. Data for the rad50 strain (AID 155);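 note: 0% = growth of vehicle-only cultures of the same strain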; conditions: S. cerevisiae rad50 strain growth inhibition; at 50.0 µM; active compounds read high
Summary of the method: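 Genetically altered yeast (DNA repair pathway); compound treatment; growth inhibition vs vehicle ctrl.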

[2] = NCI Yeast Anticancer Drug Screen. Data for the mec2-1 strain (AID 157); conditions: S. cerevisiae mec2-1 strain, at 50.0 µM, active compounds read high
Summary of the method: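 Test agents were screened against the mec2-1 yeast strain, with defined DNA repair or cell cycle alteration. Growth was scored as inhibition against vehicle-only controls.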

[3] = NCI Yeast Anticancer Drug Screen. Data for the sgs1 mgt1 strain (AID 161);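 note: 0% = growth of cultures given vehicle only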; conditions: S. cerevisiae sgs1 mgt1 strain, at 50.0 µM, active compounds read high
Summary of the method: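 Read-out: growth inhibition vs vehicle controls. Cells: mutant yeast strain deficient in DNA damage repair.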

[4] = NCI Yeast Anticancer Drug Screen. Data for the cln2 rad14 strain (AID 165);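 note: 0% = growth equal to vehicle treated cultures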; conditions: S. cerevisiae cln2 rad14 strain, at 50.0 µM, active compounds read high
Summary of the method: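 Growth of compound-exposed yeast (cln2 rad14 genotype) measured and expressed as inhibition relative to vehicle.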

[5] = NCI Yeast Anticancer Drug Screen. Data for the bub3 strain (AID 167); conditions: S. cerevisiae bub3 mutant strain, at 50.0 µM, active compounds read high
Summary of the method: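 Yeast carrying a defined mutation is treated with each compound, and growth is compared with that of vehicle-exposed cells to give inhibition.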

[6] = NCI Yeast Anticancer Drug Screen. Data for the mlh1 rad18 strain (AID 175); conditions: S. cerevisiae mlh1 rad18 strain growth inhibition; at 50.0 µM; active compounds read high
Summary of the method: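 In this whole-cell yeast screen, a strain with altered DNA damage repair is challenged with compound, and its growth is measured against matched vehicle-treated controls.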

Measured: growth inhibition

CC(=O)Nc1ccc(/C=C2\N=C(c3ccccc3)OC2=O)cc1
inactive: [1] 15.9% | [2] -1.75% | [3] 11.8% | [4] -49% | [5] -10.9% | [6] 10.3%

Cc1c[n+]([O-])cc(C)c1N=Nc1ccc(N(C)C)cc1
inactive: [1] 2.55% | [2] -7.7% | [3] -7.95% | [4] 11.1% | [5] 11.9% | [6] 18.2%

O=C(c1ccccc1)c1cccs1
inactive: [1] -19.3% | [2] -1.9% | [3] -12.7% | [4] -45.6% | [5] -14.5% | [6] -17.9%

Cc1ccc2nc(-c3ccc(CSC(=N)N)cc3)oc(=O)c2c1
inactive: [1] 40.2% | [2] 43.5% | [3] 45.6% | [4] 20.9% | [5] 19.1% | [6] 42%

NC(=O)Oc1ccc(Cc2ccccc2)cc1
inactive: [1] -20.7% | [2] -43.2% | [3] -12.6% | [4] -8.95% | [5] -40.4% | [6] -5.05%

Cc1ccc(N(C(=O)CC(=O)N/N=C/c2ccccc2O)C(=O)c2ccccc2)cc1
inactive: [1] -6.55% | [2] -16.8% | [3] -2.05% | [4] 8.2% | [5] -27.1% | [6] -10.8%

O=C(NNS(=O)(=O)c1ccccc1)c1cccc([N+](=O)[O-])c1
inactive: [1] -0.95% | [2] -18.8% | [3] 7.25% | [4] 8.2% | [5] 5% | [6] -11.4%

CCn1c(C)[n+](CC)c2ccc(C(C)=O)cc21
inactive: [1] -0.35% | [2] -19.7% | [3] -3.95% | [4] 8.95% | [5] 2.55% | [6] -8.75%

CC1CCCc2c1c1ccc3c(O)cccc3c1oc2=O (stereo unspecified)
inactive: [1] -10% | [2] -4.15% | [3] -15.4% | [4] 16.9% | [5] -5.95% | [6] -18.9%

Cc1ccc(-c2cc(=O)c3cc(C)c(C)c(C(=O)O)c3o2)cc1N
inactive: [1] -8.6% | [2] -3.55% | [3] 11.9% | [4] 6.1% | [5] 14.2% | [6] -7.4%

COc1ccccc1CNCCCCCNCCCCCCCCCCNCCCCCNCc1ccccc1OC
inactive: [1] -32.4% | [2] -11.1% | [3] -27.9% | [4] -9.1% | [5] -22% | [6] -36.5%

COc1ccc(/C=C2\NC(=S)N(/C=C3\C(=O)Oc4ccccc4C3=O)C2=O)cc1OC
inactive: [1] -5.85% | [2] -17.6% | [3] 13.1% | [4] -7.85% | [5] -13.8% | [6] 6.4%

COc1ccc(C2SCC(=O)N2c2nncs2)cc1F (stereo unspecified)
inactive: [1] 6.2% | [2] 1.55% | [3] 20.9% | [4] 2.9% | [5] 12.6% | [6] 20.2%

CC1=CC2C(c3ccccc3)Nc3ccccc3N2C1=O (stereo unspecified)
inactive: [1] 32.6% | [2] 8.4% | [3] 10.2% | [4] 8.45% | [5] -8.65% | [6] -6.45%

CC(=O)OCC(=O)[C@@]1(O)CC[C@H]2[C@@H]3C[C@H](C)C4=CC(=O)C=C[C@]4(C)[C@@]3(Br)[C@@H](O)C[C@@]21C
inactive: [1] 30.9% | [2] 7.75% | [3] 38.3% | [4] 35.9% | [5] 1.35% | [6] -9.1%

CN(C)Cc1c(CC(O)(c2ccccc2)c2ccccc2)ccc2ccccc12
inactive: [1] 10.8% | [2] -4.75% | [3] -12.2% | [4] -0.55% | [5] -1.2% | [6] 5.6%

C=C(Cl)COc1ccc(C(=O)c2ccccc2)cc1
inactive: [1] -4.5% | [2] -9% | [3] -6.5% | [4] -64% | [5] -7.25% | [6] -14.9%

Cc1ccc(S(=O)(=O)Nn2c(O)c(C#N)c(-c3ccc([N+](=O)[O-])cc3)c(C#N)c2=O)cc1
inactive: [1] 4.8% | [2] 6.9% | [3] -7.9% | [4] 15.6% | [5] -13.2% | [6] -8.8%

CCCc1ncc(C[n+]2ccccc2C)c(N)n1
inactive: [1] 11.8% | [2] -15.1% | [3] 23.2% | [4] 25.4% | [5] 10.7% | [6] 8.25%

C=C1CC[C@H]2C(C)=CC[C@H]3C(=C)C(=O)O[C@@H]3[C@@H]12
inactive: [1] -36.4% | [2] -17% | [3] -24.1% | [4] -3.9% | [5] -15.4% | [6] -6%

CCCCCCCCCCCCCCCCCC(N)=O
inactive: [1] 5.2% | [2] -14.2% | [3] 3.35% | [4] -15.7% | [5] -2.5% | [6] 25.4%

Cc1cc[n+](C)c(-c2ccccc2)c1
inactive: [1] 5.65% | [2] -2.25% | [3] 7% | [4] 21.2% | [5] 5.9% | [6] 11.6%

CC1=CC2(C)Cc3cc(C)cc(C)c3S(=O)(=O)C2C(C(=O)O)=C1 (stereo unspecified)
inactive: [1] -11% | [2] -30.4% | [3] -13.9% | [4] -13.5% | [5] -14.8% | [6] -15.2%

C#CCOc1ccc(O)c(C(=O)OCCCOC(=O)c2cc(OCC#C)ccc2O)c1
inactive: [1] 16.1% | [2] 6.95% | [3] -3.9% | [4] 16.9% | [5] -2.1% | [6] 15.1%

O=C(Nc1cccc2ccccc12)c1ccccc1F
inactive: [1] -1.35% | [2] 16.8% | [3] 14.9% | [4] -2.15% | [5] 21.1% | [6] 11.8%

CCC1(CC)SCc2nc3ccccc3n21
inactive: [1] 23% | [2] 18.2% | [3] 58.3% | [4] 29.3% | [5] 58.8% | [6] 42.3%

CCCCCCCCCC1=C(C#N)C(=O)OCCN1C
inactive: [1] -12.9% | [2] -2.7% | [3] 0.05% | [4] -22.1% | [5] -11.4% | [6] 3.6%

Cc1ccc(C2C(Cl)C(=O)N2NC(=O)c2ccc(N)cc2)cc1 (stereo unspecified)
inactive: [1] -50.4% | [2] -21.5% | [3] -61.1% | [4] -46.8% | [5] -27.4% | [6] -42%

COc1cccc2c(Nc3ccc(S(=O)(=O)Nc4ncccn4)cc3)c3ccc([N+](=O)[O-])cc3nc12
inactive: [1] 59.8% | [2] 12.1% | [3] 29.2% | [4] 11.2% | [5] 32.2% | [6] 16.2%

NC(=O)COc1ccccc1
inactive: [1] -14.5% | [2] -8.75% | [3] -1.1% | [4] 14.6% | [5] -0.15% | [6] 27.9%

COc1ccc(C(=O)C(CO)Oc2ccccc2OC)cc1OC (stereo unspecified)
inactive: [1] -3.05% | [2] 7.5% | [3] -20.2% | [4] 4.25% | [5] -13.5% | [6] -1.35%

CC(C)(C)CI
inactive: [1] 15.6% | [2] 3.85% | [3] 7.65% | [4] 4.9% | [5] -11.2% | [6] -35.3%

O=C1NC(O)c2cccc([N+](=O)[O-])c2O1 (stereo unspecified)
inactive: [1] 19.4% | [2] 9.1% | [3] 15% | [4] 65.5% | [5] -14.8% | [6] 30.8%

NC(=S)N/N=C(\CCC(=O)Nc1ccccc1[N+](=O)[O-])CC(=O)c1ccco1
inactive: [1] -1.55% | [2] -1.95% | [3] -19.9% | [4] 27.4% | [5] -19.8% | [6] 6.3%

O=c1[nH]n2c(=O)cc[nH]c2c1-c1nnns1
inactive: [1] -15.8% | [2] -2.95% | [3] -36.1% | [4] 9.65% | [5] -21.1% | [6] -25.2%

O=C(O)c1cccc([N+](=O)[O-])c1C(=O)O
inactive: [1] 15.3% | [2] 11.3% | [3] 11.4% | [4] 7.9% | [5] -1.9% | [6] 17.2%

Cc1c(Br)[n+](=O)c2ccccc2n1[O-]
inactive: [1] 1.6% | [2] 6.45% | [3] 17.4% | [4] 14.2% | [5] 11.9% | [6] 21.9%

CN(C)C=Nc1cc2c(cc1Br)-c1ccccc1C2=O
inactive: [1] 3.05% | [2] 10.3% | [3] 4.4% | [4] -0.45% | [5] 2% | [6] -15.7%

COc1cc(C=Nc2ccc(Cl)cc2)ccc1O
inactive: [1] -35.9% | [2] -25.9% | [3] -19.1% | [4] -20.6% | [5] -24.9% | [6] -43.3%

CC(C)[C@@H]1C=C(c2ccccc2)c2ccccc2C1C(C#N)(C#N)C(C)C (stereo partly specified)
inactive: [1] -30.2% | [2] -33.5% | [3] -10.3% | [4] -8.4% | [5] -12.9% | [6] -14.1%

C/C(=N/NC(N)=O)C1=CCCC1
inactive: [1] 2.9% | [2] -2.05% | [3] -6.6% | [4] 11% | [5] 7.55% | [6] -9.1%
